# Results reported in PubChem BioAssay AID1159580 (chemical genetic matrix, 2015).
# Among all 5,500 compounds or so, about 2,000 (36%) were called active. Roughly 18% stayed inconclusive and do not appear here. This is one part of the list. A number with no mark means an inactive call. Rule as the data show it: active = normalized growth mostly below about 0.91 (no sharp cut-off); inconclusive = no clear call, values can overlap the other calls; inactive = mostly above about 0.92.
# Test: chemical genetic growth profiling, strain panel (AID 1159580);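 also: tested at 20 µM; growth read once vehicle control cultures reached saturation at 30 °C; 1 = growth at the plate median or of vehicle wells; lower values mean less growth of the strain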
# Settings: S. cerevisiae deletion strains, growth OD
compound,measurement,setting,value
CCCCCCCCCCCC1=C(O)C(=O)C=C(O)C1=O,normalized growth,"locus YAL013W, strain DEP1, active compounds read low",0.662 (active)
same,normalized growth,"locus YAL021C, strain ccr4, active compounds read low",0.835 (active)
same,normalized growth,"locus YAL026C, strain drs2, active compounds read low",0.394 (active)
same,normalized growth,"locus YAL030W, strain snc1, active compounds read low",0.889 (active)
same,normalized growth,"locus YBL061C, strain skt5, active compounds read low",0.795 (active)
same,normalized growth,"locus YBR009C, strain hhf1, active compounds read low",0.853 (active)
same,normalized growth,"locus YBR021W, strain FUR4, active compounds read low",0.916
same,normalized growth,"locus YBR023C, strain chs3, active compounds read low",0.815 (active)
same,normalized growth,"locus YBR171W, strain sec66, active compounds read low",0.853 (active)
same,normalized growth,"locus YBR229C, strain ROT2, active compounds read low",1
same,normalized growth,"locus YBR231C, strain swc5, active compounds read low",0.77 (active)
same,normalized growth,"locus YBR279W, strain paf1, active compounds read low",0.762 (active)
same,normalized growth,"locus YCL011C, strain gbp2, active compounds read low",0.822 (active)
same,normalized growth,"locus YCL016C, strain dcc1, active compounds read low",0.886 (active)
same,normalized growth,"locus YCL029C, strain bik1, active compounds read low",0.89 (active)
same,normalized growth,"locus YCL061C, strain MRC1, active compounds read low",0.628 (active)
same,normalized growth,"locus YCL069W, strain vba3, active compounds read low",0.538 (active)
same,normalized growth,"locus YCR088W, strain abp1, active compounds read low",0.723 (active)
same,normalized growth,"locus YDL005C, strain med2, active compounds read low",0.961
same,normalized growth,"locus YDL035C, strain GPR1, active compounds read low",0.525 (active)
same,normalized growth,"locus YDL040C, strain nat1, active compounds read low",0.95
same,normalized growth,"locus YDL074C, strain BRE1, active compounds read low",0.365 (active)
same,normalized growth,"locus YDL101C, strain DUN1, active compounds read low",0.994
same,normalized growth,"locus YDL134C, strain PPH21, active compounds read low",0.956
same,normalized growth,"locus YDL185W, strain tfp1, active compounds read low",0.503 (active)
same,normalized growth,"locus YDL192W, strain arf1, active compounds read low",0.834 (active)
same,normalized growth,"locus YDR001C, strain nth1, active compounds read low",0.786 (active)
same,normalized growth,"locus YDR069C, strain doa4, active compounds read low",0.692 (active)
same,normalized growth,"locus YDR101C, strain arx1, active compounds read low",0.871 (active)
same,normalized growth,"locus YDR137W, strain rgp1, active compounds read low",0.81 (active)
same,normalized growth,"locus YDR150W, strain NUM1, active compounds read low",0.673 (active)
same,normalized growth,"locus YDR159W, strain sac3, active compounds read low",0.822 (active)
same,normalized growth,"locus YDR162C, strain NBP2, active compounds read low",0.338 (active)
same,normalized growth,"locus YDR195W, strain ref2",0.853 (active)
same,normalized growth,"locus YDR297W, strain sur2, active compounds read low",0.87 (active)
same,normalized growth,"locus YDR318W, strain mcm21, active compounds read low",0.955
same,normalized growth,"locus YDR334W, strain swr1, active compounds read low",0.259 (active)
same,normalized growth,"locus YDR335W, strain msn5, active compounds read low",0.599 (active)
same,normalized growth,"locus YDR388W, active compounds read low",0.98
same,normalized growth,"locus YDR392W, strain spt3, active compounds read low",0.16 (active)
same,normalized growth,"locus YDR502C, strain sam2, active compounds read low",0.886 (active)
same,normalized growth,"locus YEL003W, strain gim4, active compounds read low",0.851 (active)
same,normalized growth,"locus YEL037C, strain rad23, active compounds read low",0.467 (active)
same,normalized growth,"locus YEL061C, strain CIN8 (second series), active compounds read low",0.493 (active)
same,normalized growth,"locus YEL061C, strain CIN8, active compounds read low",0.665 (active)
same,normalized growth,"locus YER015W, strain faa2, active compounds read low",0.748 (active)
same,normalized growth,"locus YER016W, strain bim1, active compounds read low",0.944
same,normalized growth,"locus YER110C, active compounds read low",0.976
same,normalized growth,"locus YER111C, strain swi4, active compounds read low",0.265 (active)
same,normalized growth,"locus YER155C, strain BEM2 (second series), active compounds read low",0.615 (active)
same,normalized growth,"locus YER155C, strain BEM2, active compounds read low",0.925
same,normalized growth,"locus YER167W, strain BCK2, active compounds read low",0.952
same,normalized growth,"locus YFR010W, strain ubp6, active compounds read low",0.507 (active)
same,normalized growth,"locus YGL078C, strain dbp3, active compounds read low",0.822 (active)
same,normalized growth,"locus YGL086W, strain mad1, active compounds read low",0.798 (active)
same,normalized growth,"locus YGL167C, strain pmr1, active compounds read low",0.882 (active)
same,normalized growth,"locus YGL173C, strain kem1, active compounds read low",0.703 (active)
same,normalized growth,"locus YGL227W, strain vid30, active compounds read low",0.909 (active)
same,normalized growth,"locus YGL240W, strain doc1, active compounds read low",0.923
same,normalized growth,"locus YGL248W, strain PDE1, active compounds read low",0.92
same,normalized growth,"locus YGL253W, strain hxk2, active compounds read low",0.359 (active)
same,normalized growth,"locus YGR078C, strain PAC10, active compounds read low",0.684 (active)
same,normalized growth,"locus YGR135W, strain pre9, active compounds read low",0.888 (active)
same,normalized growth,"locus YGR252W, strain gcn5, active compounds read low",0.95
same,normalized growth,"locus YHR013C, strain ard1, active compounds read low",0.743 (active)
same,normalized growth,"locus YHR027C, strain rpn1, active compounds read low",0.605 (active)
same,normalized growth,"locus YHR030C, strain SLT2, active compounds read low",0.596 (active)
same,normalized growth,"locus YHR079C, strain IRE1 (second series), active compounds read low",0.991
same,normalized growth,"locus YHR094C, strain hxt1, active compounds read low",0.994
same,normalized growth,"locus YHR129C, strain ARP1, active compounds read low",0.67 (active)
same,normalized growth,"locus YHR142W, strain chs7, active compounds read low",0.274 (active)
same,normalized growth,"locus YHR200W, strain rpn10, active compounds read low",0.89 (active)
same,normalized growth,"locus YIL066C, strain RNR3, active compounds read low",0.856 (active)
same,normalized growth,"locus YIL073C, strain SPO22, active compounds read low",0.933
same,normalized growth,"locus YIL125W, strain kgd1, active compounds read low",0.623 (active)
same,normalized growth,"locus YIR030C, strain dcg1, active compounds read low",0.972
same,normalized growth,"locus YJL092W, strain hpr5, active compounds read low",0.684 (active)
same,normalized growth,"locus YJL095W, strain BCK1 (second series), active compounds read low",0.88 (active)
same,normalized growth,"locus YJL095W, strain BCK1, active compounds read low",0.68 (active)
same,normalized growth,"locus YJL115W, strain asf1, active compounds read low",0.72 (active)
same,normalized growth,"locus YJL129C, strain trk1, active compounds read low",0.999
same,normalized growth,"locus YJL134W, strain LCB3, active compounds read low",0.984
same,normalized growth,"locus YJL154C, strain vps35, active compounds read low",0.521 (active)
same,normalized growth,"locus YJL164C, strain tpk1, active compounds read low",0.83 (active)
same,normalized growth,"locus YJL166W, strain qcr8, active compounds read low",0.792 (active)
